Reference: the OligoGym collection

molecular target: PARP11; test: pooled miR-30 sensor sort-seq; sequence = guide strand; details: shRNA

Question: For TAAGCTGATATGGTACTTGAGT, which sensor-assay potency score (higher = more potent) is on record?
Answer: -0.461

Question: With TACTTGAGTATTCACATTCTCC as the sequence, how does the sensor-assay potency score (higher = more potent) read?
Answer: -0.755

Question: Which sensor-assay potency score (higher = more potent) does the source give for TTTTTTTCTTGAGCTGAGCCTT here?
Answer: -0.839

Question: Which sensor-assay potency score (higher = more potent) does the source give for TTGCGATCCATCGTCTTCCCAA here?
Answer: -0.797

Question: With TTGAGTATTCACATTCTCCCAG as the sequence, how does the sensor-assay potency score (higher = more potent) read?
Answer: -0.0297

Question: How did the sensor-assay potency score (higher = more potent) turn out when TTAATCTGAGGCACACCTCTTT was run?
Answer: 0.16

Question: With TTTAATTCGGTTGCGATCCATC as the sequence, how does the sensor-assay potency score (higher = more potent) read?
Answer: -0.893

Question: How did the sensor-assay potency score (higher = more potent) turn out when TATAAATTCACATAGCTCCCGT was run?
Answer: 0.0491

Question: Which sensor-assay potency score (higher = more potent) does the source give for TAAAGCTTCCTTGACCACCGAG here?
Answer: 0.0153

molecular target: PATL1; test: as above; details: shRNA

Question: For TAGCAGGGTCTGAACTCTGTAG, which sensor-assay potency score (higher = more potent) is on record?
Answer: -0.715

Question: How did the sensor-assay potency score (higher = more potent) turn out when TTTTCGGATACACATGATCTGT was run?
Answer: -1.26

Question: How did the sensor-assay potency score (higher = more potent) turn out when TTTCTCAATTATAACAAGGGTT was run?
Answer: -0.533

Question: How did the sensor-assay potency score (higher = more potent) turn out when TTTGTGCTTTCTGTCATCCATT was run?
Answer: -0.905

Question: With TTTTTCTCCTCTTGTCTCGAAC as the sequence, how does the sensor-assay potency score (higher = more potent) read?
Answer: -1.11

Question: With TTTCGGATACACATGATCTGTA as the sequence, how does the sensor-assay potency score (higher = more potent) read?
Answer: -0.0955

Question: For TTATTCACACTAGAAACGGTAA, which sensor-assay potency score (higher = more potent) is on record?
Answer: -0.529

Question: How did the sensor-assay potency score (higher = more potent) turn out when TATTCTGTTGCTGTCTCTGATG was run?
Answer: -1.31

Question: How did the sensor-assay potency score (higher = more potent) turn out when TGTCACAACAGCATCAATCATT was run?
Answer: -0.773

Question: With TTGAGGTAGGTTCATTAGCTGT as the sequence, how does the sensor-assay potency score (higher = more potent) read?
Answer: -1.61

Question: Which sensor-assay potency score (higher = more potent) does the source give for TGATCTTGATGACTGCTCCGGT here?
Answer: 0.466

Question: How did the sensor-assay potency score (higher = more potent) turn out when TTTGTGTTGATTCTGTAGCAGG was run?
Answer: -0.627
